D2 PAM-1: potentiates the human D2 dopamine receptor allosterically; P14416; DiscoveRx D2 beta-arrestin cells, luminescence, 90 min; 100% = 57 uM dopamine signal; potentiation, % (concentration not given with the values); 360,000 compounds, 0.23% hits; AID 624464; in the data active = potentiation above about 50%; inconclusive = mostly about 30% to 49%
Target sequence (P14416 whole entry, looked up): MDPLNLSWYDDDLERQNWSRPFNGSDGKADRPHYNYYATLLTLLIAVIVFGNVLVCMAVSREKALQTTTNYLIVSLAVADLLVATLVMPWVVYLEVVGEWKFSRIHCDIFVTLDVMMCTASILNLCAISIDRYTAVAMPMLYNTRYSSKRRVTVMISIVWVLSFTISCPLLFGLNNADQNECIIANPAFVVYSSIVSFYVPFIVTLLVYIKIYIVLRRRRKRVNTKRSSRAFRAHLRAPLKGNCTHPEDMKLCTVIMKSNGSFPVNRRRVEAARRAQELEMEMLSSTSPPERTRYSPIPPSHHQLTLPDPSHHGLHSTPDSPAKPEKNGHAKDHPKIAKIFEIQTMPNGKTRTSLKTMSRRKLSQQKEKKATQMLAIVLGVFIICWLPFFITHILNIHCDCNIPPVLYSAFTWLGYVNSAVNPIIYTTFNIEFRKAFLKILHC
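D2 cells co-treated with compound plus 50 nM dopamine (EC20) for 90 min at 37 deg C to detect potentiation. Beta-arrestin recruitment was read as enzyme-fragment luminescence after 1 h at ambient temperature. Full response was set by 57 uM dopamine.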
D2 PAM-2: D2 dopamine receptor (human) potentiation; HEK293 T-REx D2, calcium flux, EC20 dopamine potentiation; P14416; potentiation, % at 10 µM; 340,000 compounds, 0.34% hits;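 active = potentiation over 3 SD above the plate norm, cut at about 30% in these data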; also: 0% is about no effect
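Potentiation of an EC20 dopamine calcium response measured kinetically over 180 s, after a preceding 180 s compound-only read flagging agonists. Cells: inducible Hek293 Trex D2 line, 4000/well, cultured overnight at 30 C before dye loading.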
D2 ag-1: activates the human D2 dopamine receptor; DiscoveRx PathHunter D2 beta-arrestin, luminescence, 90 min; 100% = 57 uM dopamine signal; 360,000 compounds, 0.084% hits; activation, % (concentration not given with the values); in the data active = activation above about 40%; inconclusive = between about 15% and that limit
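Agonist mode: compounds alone added to overnight-plated D2 PathHunter cells for 90 min at 37 C, with 57 uM final dopamine (EC100) defining full response. Beta-arrestin recruitment detected by chemiluminescent reagent, read after 1 h at ambient temperature.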
D2 ag-2: agonists of human D2 dopamine receptor. HEK293 T-REx D2 cells, calcium flux agonist mode. AID 485358. P14416. activation, % at 2 µM. 340,000 compounds, 0.53% hits;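 active = activation over 3 SD above normal in the single-dose calcium agonist read, cut at about 30% in these data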; also: 0% is about no effect
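Calcium-flux readout, 1 cycle/sec over 180 s following compound pin transfer, in inducible HEK293 Trex D2 cells (force-coupled); dopamine controls included. Positive calcium responses during this window marked compounds as potential agonists.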
D2 antag: D2 dopamine receptor (human) antagonism. AID 485344. inhibition, % at 10 µM. P14416. 340,000 compounds, 2% hits. HEK293 TREx D2 cells, calcium flux, dopamine EC80; in the data active = inhibition above about 30%; inactive = below that, where a call was filed; also: 0% is about no effect
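Overnight-induced (tetracycline, 30 C) HEK293 T-REx cells carrying force-coupled D2 receive a no-wash calcium dye, then compound, then EC80 dopamine at 180 s; signals are read kinetically throughout.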
* marks the source's active call; other numbers are inactive results; ? = inconclusive; / = no result shown. This is a sample that favours compounds with a hit; in the whole collection about 2.4% have one here.

SMILES	D2 PAM-1	D2 PAM-2	D2 ag-1	D2 ag-2	D2 antag
Cc1ccc(C(=O)NCc2ccccc2CN2CCCC2)cc1S(=O)(=O)N1CCOCC1	-31	-28	-1	0	51*
CCOC(=O)c1cnc2ccc(C(=O)OC)cc2c1Nc1ccccc1CC	/	13	/	8	/
COc1cc(C(=O)Nc2nonc2-c2ccc(C)c(C)c2)cc(OC)c1OC	/	3	/	1	/
COc1ccccc1N=c1oc2cc(O)ccc2cc1C(=O)NCC1CCCO1 (configuration not stated)	-14	2	-6	1	36*
C=CCNCCCOc1ccc(C(C)(C)c2ccccc2)cc1	-33	8	-5	0	-6
Cc1nc2scc(C)n2c(=O)c1S(=O)(=O)N1CCN(c2ccccc2)CC1	0	0	1	-1	32*
S=C(Nc1ccc(Cl)cc1)NC1CCCCC1	-5	-4	0	5	-7
COc1cccc2sc(N(CCN(C)C)C(=O)/C=C/c3cccs3)nc12	-22	-19	1	0	-6
COc1ccc(CCNC(=O)CCn2c(=O)c3ccccc3n(Cc3ccccc3F)c2=O)cc1OC	/	18	/	0	/
CC(c1ccccc1)n1cc(C(=O)NCCN2CCOCC2)nn1 (configuration not stated)	-2	-7	-4	1	-2
COC(=O)c1ccc2c(c1O)C(=O)c1ccccc1C2=O	107*	0	14	1	10
C/C(=N\NC(=S)Nc1cc(S(=O)(=O)N2CCOCC2)ccc1Cl)c1ccc(N2CCOCC2)cc1	-9	11	5	1	35*
CC1CCN(CC(O)CN2c3ccccc3Sc3ccccc32)CC1 (configuration not stated)	-56	-26	-6	-2	71*
Cc1cc(C)c(NC(=O)c2sc3nc(C)cc(C)c3c2NC(=O)c2ccccc2)c(C)c1	/	-7	/	0	/
N#CC1=C(N)C(C#N)(C#N)[C@H](c2ccoc2)[C@H]2CN(Cc3ccccc3)CC=C12	-17	3	1	31*	1
CCOC(=O)c1c(C)[nH]c(CCC(=O)Nc2cc(C)cc(C)c2)c1C	/	-11	/	0	/
Cc1ccc(NC(=O)c2cc([N+](=O)[O-])ccc2NCc2cccnc2)cc1	-9	-3	-4	-1	33*
O=C(C1CC1)N1CCc2cc(Br)cc(S(=O)(=O)NC3CCCCC3)c21	-6	-4	-3	0	40*
CCCc1ccc(OCC(O)CN2CCc3ccccc3C2)cc1 (configuration not stated)	-83	/	1	/	/
O=C(Nc1nc2ccc(S(=O)(=O)N3CCOCC3)cc2s1)c1cccs1	-2	14	6	1	57*
CC(=O)N1CCCc2ccc(NC(=O)c3ccc(C(F)(F)F)cc3)cc21	/	7	/	1	/
COc1ccc(C)cc1NC(=O)N1CCC(CN2CCOCC2)CC1	/	2	/	1	/
O=C(O)CCCC(=O)Nc1nc(-c2ccc(F)cc2)cs1	-9	34*	-1	-1	9
COc1ccccc1N1CCN(Cc2cn[nH]c2-c2ccc(F)cc2)CC1	-34	-27	5	6	82*
Cc1ccc(/C=C2\SC(=S)N(/N=C/c3cc([N+](=O)[O-])ccc3O)C2=O)o1	-7	1	0	0	32*
Cc1c(OCC(=O)N[C@@H](CSCc2ccccc2)C(=O)O)ccc2c3c(c(=O)oc12)CCC3	-5	17	2	0	31*
CCOc1ccc(C(=O)NNC(=O)CN2C(=O)NC3(CCCC3)C2=O)cc1	3	-11	-4	0	42*

Screening results from PubChem.
